PubChem BioAssay AID1220 (Sanford-Burnham Center for Chemical Genomics, 2008)
Out of some 190,000 compounds screened, about 1,300 (0.68%) were called active. Only a selection was taken, and actives are over-represented in it overall. Unmarked numbers belong to inactive results. Cut-off read from the data, not from the text of the source: active = inhibition above about 50%; inactive = the rest.

The molecules below were run against Mannose-6-phosphate isomerase (Homo sapiens) (UniProt P34949) (assay: MPI inhibition at elevated mannose 6-phosphate – biochemical, fluorescence intensity, high mannose 6-phosphate, primary screen (AID 1220)). Settings: recombinant PMI enzyme, coupled fluorescence intensity; at 20 µM; hits give high values.
Chain of Mannose-6-phosphate isomerase (Homo sapiens) (P34949 whole entry, looked up): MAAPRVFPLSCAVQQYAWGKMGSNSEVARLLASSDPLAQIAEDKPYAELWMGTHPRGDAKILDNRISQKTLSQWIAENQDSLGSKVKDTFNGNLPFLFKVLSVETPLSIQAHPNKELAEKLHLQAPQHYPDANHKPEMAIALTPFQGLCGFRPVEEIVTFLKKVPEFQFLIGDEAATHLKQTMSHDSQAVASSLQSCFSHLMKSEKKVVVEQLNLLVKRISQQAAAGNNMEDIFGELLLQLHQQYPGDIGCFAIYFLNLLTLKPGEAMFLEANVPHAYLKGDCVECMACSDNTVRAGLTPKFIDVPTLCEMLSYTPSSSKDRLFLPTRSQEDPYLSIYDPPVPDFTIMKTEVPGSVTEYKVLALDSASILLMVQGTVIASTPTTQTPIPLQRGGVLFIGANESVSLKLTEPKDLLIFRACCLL

SMILES | inhibition
Cc1cc(N2CCOCC2)nc2ccc(NC(=S)N3CCN(Cc4ccccc4)CC3)cc12 | 35.3%
O=C(NC(=S)Nc1cnc2ccccc2c1)c1ccccc1 | 10.3%
Cc1nc2ccc(NC(=O)c3ccc(S(=O)(=O)N4CCOCC4)cc3)cc2s1 | -2.3%
CNc1nc(-c2c[nH]c3ccccc23)cs1 | -53.9%
N#CC1=C(N)N(c2ccccc2C#N)C2=C(C(=O)CCC2)C1c1ccsc1 (stereo not given) | 19.7%
CC1CCN(C(C(=O)NC2CCCCC2)c2cc3c(cc2[N+](=O)[O-])OCO3)CC1 (stereo not given) | 61.1% (active)
CN(C)c1c([N+](=O)[O-])cc2[nH]c(=O)[nH]c2c1[N+](=O)[O-] | 9.6%
COc1ccc(-c2cc(C(=O)Nc3cc(C)on3)no2)cc1 | -3.1%
CCC(=O)NC(c1cccs1)c1cc([N+](=O)[O-])c2cccnc2c1O (stereo not given) | 43.9%
Nc1c(C(=O)NCc2ccccc2)c2nc3ccccc3nc2n1CCCN1CCOCC1 | 49%
O=C(NC1CCCCC1)C1CCN(S(=O)(=O)c2cccs2)CC1 | 5.6%
CCN(C(=O)CN1CCN(c2ccc(OC)cc2)CC1)c1c(N)n(Cc2ccccc2)c(=O)[nH]c1=O | 2.4%
Cc1cc(N2CCCC2)nc2ccc(NC(=S)NCCCOC(C)C)cc12 | -3.8%
Cc1ccc(C(C)C)c(OC(=O)/C=C/c2ccccc2)c1 | 6.5%
Cc1ccccc1C(=O)NC1CCN(Cc2nnnn2Cc2ccc(F)cc2)CC1 | 4.6%
COC(=O)/C=C(\C)NC(=O)c1ccc(F)cc1 | 12.4%
COc1ccc(N2C(=O)CSC(c3ccccc3)C2=O)cc1 (stereo not given) | 4.1%
Cc1noc(C)c1Cn1nc(C(=O)O)c2ccccc2c1=O | 1.4%
CN(C)c1ccc(NC(=O)c2cn(-c3ccccc3)nc2-c2cccs2)cc1 | 13.7%
COCCCNC(=S)Nc1cccc2ncccc12 | 54.4% (active)

SMILES | inhibition
O=C(CN(C(=O)Cn1nnc(-c2ccccc2F)n1)c1cccc2c1CCCC2)NCc1ccccc1 | 28.1%
COc1ccc(OC)c(NC(=S)N2CCC(C(O)(c3ccccc3)c3ccccc3)CC2)c1 | 17.9%
O=C(NCC1CCCCC1)C1CCCN(C(=O)NC2CCCCC2)C1 (stereo not given) | -1.6%
CC(=O)c1ccc(N2CCN(C(=O)c3ccc(Br)cc3)CC2)c(F)c1 | 55.1% (active)
Cc1ccnc(N=Cc2c(O)ccc3oc4c(c23)CCCC4)c1 | 51.1% (active)
Cc1cc(NC(=O)c2cc(-c3ccco3)on2)n(-c2ccccc2)n1 | 26.3%
Cc1ccc(NC2=C/C(=N/S(=O)(=O)c3cccs3)c3ccccc3C2=O)cc1C | 31.2%
CCOc1ccc(C(C)NC(=S)NC2CCCCC2)cc1OCC (stereo not given) | 6%
CC(=O)N1c2ccccc2C2(O)N=C(C)SC12 (stereo not given) | 52.8% (active)
CN1CCN(CC(O)(c2ccc(Cl)cc2)c2ccc(Cl)cc2)CC1 | 55.4% (active)
CCn1c(SCC(=O)N2CCCCC2C)nc2ccsc2c1=O (stereo not given) | -3.6%
O=C(NCc1ccccc1)C1=C[C@@H](c2ccccc2)C[C@@H](OCc2ccc(CO)cc2)O1 | 61.7% (active)
O=C(NC(=S)Nc1nc(-c2ccc(Cl)cc2)cs1)c1cccs1 | -11.6%
O=C(N/N=C/c1cc([N+](=O)[O-])ccc1O)c1ccc2c(c1)OCCO2 | -16.7%
Nc1nc2c(Cl)ccc(Cl)c2s1 | 8%
COc1cc(C2C(C#N)=C(C)NC3=C2C(=O)CC(C)(C)C3)ccc1O (stereo not given) | 3.8%
COc1cccc(C=Nc2ccc(C)c(F)c2)c1O | 15.7%
CCN1C(=O)/C(=C/C=C2\C=CN(CC)c3ccccc32)SC1=S | 64.1% (active)
CCCCCC(=O)N/N=C/c1ccccc1[N+](=O)[O-] | -6.7%
Cc1cc(C)c(S(=O)(=O)Cc2ccccc2)c(=O)[nH]1 | -13%

SMILES | inhibition
O=S(=O)(NCc1ccccc1)c1cccc(S(=O)(=O)N2CCOCC2)c1 | 4.1%
Cc1c(Cc2ccccc2)sc(/N=C/c2c(O)ccc3ccccc23)c1C(N)=O | 29.8%
CCNC(=S)Nc1ccc(Cl)c(C(F)(F)F)c1 | 7.2%
O=C(Nc1cccn(Cc2c(Cl)cccc2Cl)c1=O)C1CC1 | 3.9%
COC(=O)/C(=C1/Oc2ccc(C)cc2S1)C(F)(F)F | 1.2%
Oc1ccc(Br)cc1C=Nc1ccc2[nH]ncc2c1 | 55.4% (active)
N#CC1=C(N)Oc2c(O)cc3ccccc3c2C1c1ccsc1 (stereo not given) | 30.3%
Oc1c(Cl)cc(Cl)cc1/C=N/Nc1ncc(Br)cn1 | -22.9%
Cc1ccc(C(=O)Oc2ccccc2N2C(=O)C3C4CCC(C4)C3C2=O)cc1 (stereo not given) | 0.7%
Cc1ccc(-c2csc(/C(C#N)=C/Nc3ccccc3SC(F)(F)F)n2)cc1 | -3.6%
COc1cccc(NC(=O)N2CCCC2C(=O)Nc2ccc3c(c2)OCCO3)c1 (stereo not given) | 7%
Cc1cc(NC(=O)COC(=O)C2COc3ccccc3O2)no1 (stereo not given) | -4.4%
Cc1ccc(/C=N/NC(=O)CNC(=O)COc2ccccc2)cc1 | 8.2%
COc1cc([N+](=O)[O-])cc2cc(C(=O)NC(C)(C)C)c(=O)oc12 | 15.7%
O=C(CSc1ccc(-c2ccc(F)cc2)nn1)N1CCCc2ccccc21 | 13.5%
CCN=c1scc(C)n1/N=C/c1cc(Br)c(O)c(Br)c1 | -6.2%
Cc1nn(CC(=O)NCc2ccccc2F)c(C)c1[N+](=O)[O-] | 2.2%
CCOc1ccc(NC(=O)CSc2n[nH]c(=O)n2-c2ccccc2)cc1 | 6.5%
Cn1cc(S(=O)(=O)CC(=O)Nc2ccc3c(c2)OCO3)c2ccccc21 | 25.7%
CCNc1ccc(C(=O)OCC)cc1NC(=O)c1cccc(N(C)C)c1 | 6.9%
